Values joined by “and” are separate entries in the source; they are usually repeats but may differ in a detail not shown here. Equal values may be shown once. Among all 290,000 compounds or so, about 3,000 (1%) were called active. The full list was thinned out, with actives kept by preference. Values without a mark were called inactive. Rule as the data show it: active = inhibition mostly above about 36% (no sharp cut-off); inactive = mostly below about 34%.

The test in a line: NOD1 signaling inhibitors, primary screen, cell-based, luminescence, uHTS (AID 1578).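 Also: HEK-293T reporter cells stimulated with the NOD1 agonist gamma-tri-DAP.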 The conditions noted are these: NOD1-driven NF-kB luciferase reporter cells, at 4 µM, hits give high values. Background: Reporter assays use an easily measured gene product as a stand-in for the process of interest.
As for `CC(C)C(C)NC(=O)COC(=O)c1cc(S(=O)(=O)N(C)C)ccc1N1CCCC1` (centres undefined), the inhibition (commonly the relative decrease from the control value, in per cent) was -50.6%. Consider `COC(=O)c1c(N)sc(Cc2ccccc2)c1C`, for which the inhibition is -28.7%. Regarding `Oc1ccc(N=Nc2ccc3c(c2)OCCO3)c2ncccc12`, the inhibition is 106% (active). Turning to `CC(=O)Nc1ccc(C(=O)N/C(=C/c2ccccc2)C(=O)Nc2cccc(C(=O)O)c2)cc1`, the inhibition is -27.4%. Turning to `CCN1CCS/C1=C/C=C/C1=[N+](CC)CCS1`, the inhibition is 14%. Consider `COc1ccc(C(=O)/C=C/c2ccccc2C(F)(F)F)cc1`, for which the inhibition was -21.4%. Consider `O=C(c1cccnc1)N1CCc2ccccc2C1`, for which the inhibition is -0.9%. For the compound `CCOC(=O)Cn1nnnc1CN(Cc1ccc(OC)cc1)Cc1cc2cc(C)cc(C)c2[nH]c1=O`, the inhibition is -21.1%. Consider `CCOC(=O)CN(c1ccccc1C)S(=O)(=O)c1ccc(Cl)cc1`, for which the inhibition is 21.3%. The figure for `COc1cc2ncnc(NCc3ccccc3)c2cc1OC` is -4.6%. With `COc1ccc2c(c1OC)C(=O)N(c1cccc(C(F)(F)F)c1)C2`, the inhibition is -67.5%. With `COc1ccc(CNC(=O)/C=C/c2ccc(OCCCF)cc2)cc1` the figure was -6.2%. Consider `CSc1nc2c(c(=O)[nH]1)CCCC2`, for which the inhibition was -21.3%. Take `CCCc1nnc(NC(=O)C23CC4CC(CC(C4)C2)C3)s1`: the inhibition is 0.1%. The figure for `Cn1c(SCC(=O)NC2CCCCC2)nnc1-c1cccc(N)c1` is 46.1% (active). Take `CCOc1ccc(NC(=O)COC(=O)Cc2ccc(S(=O)(=O)N3CCOCC3)s2)cc1`: the inhibition is 5.1%.

In the case of `c1ccc2c(c1)OCC(CNc1ncnc3sccc13)O2` (centres undefined), the inhibition is 57.1%. On to `CC1=C(C)C(=O)C(CCCCC#CCCCC#CCO)=C(C)C1=O`, for which the inhibition was -6.7%.

Turning to `CCOC(=O)c1c(C)[nH]c(C)c1-c1ccccc1OC`, the inhibition was 13.9%. As for `Cc1ccc(NC(=O)CSc2ncnc3ccccc23)cc1S(=O)(=O)N1CCCCCC1`, the inhibition is 31.7%. With `Cc1ccnc(NC(=O)c2cc(-n3cnnc3)ccc2Cl)c1`, the inhibition was -27%. For the compound `COc1ccc(CNC(=O)C(c2ccc(C)o2)N(Cc2cccs2)C(=O)Cc2cccs2)cc1` (centres undefined), the inhibition was 68.3% (active). For `O=C(CSCc1ccc(Cl)cc1)Nc1ccc(O)cc1C(=O)O`, the inhibition is -25.7%. For the compound `COc1ccc(CNC(=O)Cc2cn(C)c3ccccc23)c(OC)c1`, the inhibition is -7.1%.

Take `Cc1ccc(S(=O)(=O)N2CCN(C(=O)CSC3CCCC3)CC2)c(C)c1`: the inhibition was -8.8%. With `O=S(=O)(c1ccc(Cl)s1)N1CCN(c2ncccn2)CC1` the figure was -11.8%; with `O=C(C1COc2ccccc2O1)N1CCc2ccccc21` (centres undefined), -44.3%.

On to `CCNC(=O)NC(=O)C(C)OC(=O)c1oc2ccc(OC)cc2c1C` (centres undefined), for which the inhibition is 25.1%. The figure for `S=C(Nc1ccccc1)N1CCOCCOCCN(C(=S)Nc2ccccc2)CCOCCOCC1` is -11%; for `C=CCn1c(C)cc(C2=NNC(=NC(C)(C)C)SC2)c1C` it is 65%; for `Cc1ccsc1/C=C/c1ccc2cccc(O)c2n1` it is 63.2% (active). The figure for `O=[N+]([O-])C(=c1ccc2c(c1)N1C3=C(CCCC3)CC3CCCCC31N=2)[N+](=O)[O-]` (centres undefined) is 0.7%. Consider `N#Cc1cc(NC(=O)c2ccc(F)cc2)c(=O)n2c1[nH]c1ccccc12`, for which the inhibition was 67.8% (active). The figure for `COc1cc(CN2CCCN(C)CC2)cc([N+](=O)[O-])c1O` is -23.1%; for `Cn1cc(Br)c(C(=O)n2cc(Br)cn2)n1` it is -7.4%.

Turning to `C[C@H]1CCC[C@]2(C)C[C@H]3OC(=O)C(CN4CCCCCC4)[C@H]3C=C12` (some centres undefined), the inhibition was 34% (active). Regarding `CC1CCC(NC(=O)COc2ccccc2C(N)=O)CC1` (centres undefined), the inhibition was -22%.

Take `CN(C)c1ccc(/C=C2\SC(=O)N(CCc3nnc(N)s3)C2=O)cc1`: the inhibition is 68% (active). `COc1ccc2[nH]c3c(N4CCN(Cc5ccc6c(c5)OCO6)CC4)ncnc3c2c1`: the inhibition was 23.1%. Regarding `Oc1cc2c(cc1CN1CCN(c3cccc(C(F)(F)F)c3)CC1)CCC2`, the inhibition is 19.7%. For `C=C1CCC[C@]2(C)C[C@H]3OC(=O)C(CN4CCOCC4)[C@H]3C[C@@H]12` (some centres undefined), the inhibition is 2.5%. For the compound `CCCC(=O)Nc1ccccc1NC(=O)c1ccc(OCC)cc1`, the inhibition was 2.3%. With `Cc1ccc(-c2ccc(/C=N/n3cnnc3)o2)cc1Cl` the figure was -11.3%; with `CCCc1sc(N/N=C/c2ccccn2)nc1-c1ccc(Br)cc1`, -37.7%; with `CCOC(=O)N1CCN(c2cc(=O)n(Cc3ccc(F)cc3)c(=O)[nH]2)CC1`, -37.3%. With `O=C(NNC(=S)Nc1ccccc1)c1ccccc1[N+](=O)[O-]`, the inhibition was -34.4%. In the case of `O=C(CCl)Nc1ccc(N=Nc2ccccc2)cc1`, the inhibition was 107% (active).

Take `COc1cc(C(=O)NCc2ccc(-c3nc4ccccc4s3)cc2)cc(OC)c1OC`: the inhibition is -45%. With `CCCCCCn1c(CN2CCCCC2C)nc2c1c(=O)n(C)c(=O)n2C` (centres undefined) the figure was -20.6%.

`Cc1c(NC(=S)NC(=O)CC(C)C)c(=O)n(-c2ccccc2)n1C`: the inhibition is -31.4%.

For `COc1ccc(C(=O)/C(C#N)=N/Nc2ccc([N+](=O)[O-])cc2)cc1`, the inhibition is 82.5% (active). Take `CC(=O)CSc1ncnc2sc3c(c12)CCC3`: the inhibition is 13.2%. In the case of `COc1cc2c(cc1OC)C(C1C(=O)CCCC1=O)N(C(=O)CCl)CC2` (centres undefined), the inhibition was -8%. On to `Cc1ccccc1NS(=O)(=O)c1ccc(OCC(=O)NCc2ccco2)cc1`, for which the inhibition was -20.7%. Take `N=c1sccn1CC(=O)Nc1cccc(Oc2ccccc2)c1`: the inhibition was 16.7%.

As to `Cc1c(CCO)c(=O)[nH]n1S(=O)(=O)c1ccc(F)cc1`, the inhibition was -15.6%.

For the compound `O=C(CCS(=O)(=O)Cc1ccccc1)Nc1nncs1`, the inhibition was 103% (active). On to `O=C(N/N=C/c1ccccn1)c1ccc(Br)cc1`, for which the inhibition was 103% (active). The figure for `COc1cc2[nH]c(C(=O)NN)c(N)c2cc1OC` is -7.9%; for `Cc1c(C)c2c(OCC(=O)N3CCC(C(=O)O)CC3)cc3c(c2oc1=O)CCC(C)(C)O3` it is -8.2%. As to `CC(=O)[C@H]1CC[C@H]2[C@@H]3CCC4=CC(=O)CC[C@]4(C)[C@H]3CC[C@]12C`, the inhibition is 5.4% and -4.1%. In the case of `O=C(Nc1ccc(Cc2ccncc2)cc1)c1ccc(S(=O)(=O)N2CCOCC2)cc1`, the inhibition was 31.5%.

Regarding `CC1CN(S(=O)(=O)c2cccs2)CC(C)O1` (centres undefined), the inhibition is 34.6% (active). Take `Cc1cccc(Cn2c(O)c(N=NC(=S)Nc3ccccc3F)c3ccccc32)c1`: the inhibition is 14.6%. For the compound `COc1ccc(C2/C(=C(/O)c3ccc(C)cc3)C(=O)C(=O)N2C)c(OC)c1` (centres undefined), the inhibition was -29.5%. On to `COc1ccc(CC(=O)Nc2c3c(nn2C(C)(C)C)CS(=O)C3)cc1` (centres undefined), for which the inhibition is -19.6%.

For the compound `O=[N+]([O-])c1ccc(Nc2ccc(F)cc2)cc1`, the inhibition is -11.9%. For the compound `CC1Sc2ccc(S(=O)(=O)N3CCC(C(=O)Nc4cccc(Cl)c4)CC3)cc2NC1=O` (centres undefined), the inhibition is 7.5%. As to `Cc1cccc(Nc2ccc3nonc3c2[N+](=O)[O-])c1C`, the inhibition was -9.3%. On to `O=C(Cc1ccc(-c2ccccc2)cc1)Nc1ccccc1`, for which the inhibition is -1.9%. Turning to `COCCNC(=O)c1cc(Sc2nnc(C)s2)nc2ccccc12`, the inhibition is -10.4%. With `COCCCNC(=S)Nc1ccccc1C` the figure was -13.2%. With `COc1cc(/C=N/Nc2cccc3cccnc23)cc(OC)c1O` the figure was 50.8% (active); with `Cn1cnc2cc(NC(=O)COc3ccccc3)ccc21`, -63.1%. For `COc1ccc(/C=N/Nc2nc(-c3cccc(S(=O)(=O)N4CCCC4)c3)cs2)cc1OC`, the inhibition is 52.7%. For the compound `COc1ccc(CCNC(=O)COC(=O)/C=C/c2ccc(OCC#N)c(OC)c2)cc1`, the inhibition was -30.9%.

For `CC(NC(=O)c1ccc2ccccc2n1)c1ccccc1` (centres undefined), the inhibition is -34.3%. Turning to `Cn1c(/C=C/c2ccccc2)nc2ccccc2c1=O`, the inhibition was -12.9%. With `C[n+]1cccc2c(Br)ccc([O-])c21`, the inhibition was -5.6%. `COCc1cc(S(=O)c2ccc(Cl)cc2)nc(C)n1` (centres undefined): the inhibition is 84.6% (active).

For the compound `COc1cc(NC(=O)CN2CCN(c3ccccc3F)CC2)cc(OC)c1`, the inhibition was -13.5%. Take `O=C(Nc1ccc(OC(F)(F)F)cc1)Nc1cccc([N+](=O)[O-])c1`: the inhibition is 75.1% (active). Regarding `O=C(O)CSc1ncnc2sc(-c3ccccc3)cc12`, the inhibition was -16.7%.

Turning to `Cc1cc(C)[n+](-c2ccc(C(C)C)cc2)c2[nH]c(=O)[nH]c(=O)c12`, the inhibition was -20.8%. Turning to `C=CCN(CC=C)C(=O)c1cccc(OC2CCN(S(=O)(=O)N(C)C)CC2)c1`, the inhibition was 8.4%. `CCCn1c2ccccc2c2cnn(CC(=O)NC3CCCCC3)c(=O)c21`: the inhibition is -26.9%. For the compound `Cc1cc(C)c(C)c(/C=C(/C#N)C(N)=S)c1C`, the inhibition is 14.2%. For the compound `CCOC(=O)C1CCN(S(=O)(=O)c2ccc(C)c(C)c2)CC1`, the inhibition was -13.2%. On to `CCOC(=O)Cn1nc(C)c(NC(=O)COc2ccc([N+](=O)[O-])cc2)c1C`, for which the inhibition is -8.3%. For `CCOC(=O)c1cnc(N2CCN(c3ccccc3)CC2)[nH]c1=O`, the inhibition was 1.6%. As for `CCSc1nc2ccccc2n1CCOc1ccccc1`, the inhibition is -22.7%. As for `COc1ccc(NC(=O)c2cc(S(=O)(=O)N3CCOCC3)cn2C)c(OC)c1`, the inhibition was -19%. `Cc1ccc2c(c1)[nH]c1c(N3CCN(Cc4ccc5c(c4)OCO5)CC3)ncnc12`: the inhibition was 58.5%. On to `CC(NS(=O)(=O)c1ccc(Br)cc1)c1ccccc1` (centres undefined), for which the inhibition was -16.8%.

For the origin of these results see PubChem BioAssay AID1578 (Sanford-Burnham Center for Chemical Genomics, 2009).
